ATXN2 expr inh: Primary qHTS for Inhibitors of ATXN expression | 0.72% of 360,000 active | HEK-293 ATXN2-luciferase reporter, luminescence, 24 h | Potency, µM (highest dose often 57 µM), usual class: inhibitors; note: nearly all actives have a fitted effect of over 55% in size
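ATXN2-luciferase reporter cells (luciferase flanked by upstream and downstream ATXN2 gene portions) were treated 24 h at 37 °C with compounds at up to 57 uM. SteadyGlo luminescence gave expression; GF-AFC fluorescence gave viability.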
S2 tox: Viability Counterscreen for Primary qHTS for Inhibitors of ATXN expression | S2 cells (HEK-293 line with an ATXN2-luciferase reporter) viability, CellTiter-Fluor protease fluorescence, 24 h | Potency, µM (series often up to 56.7 µM), hits mostly cytotoxic | 0.49% of 400,000 active | AID 651635, 2014; note: nearly all actives have a fitted effect of over 40% in size
TGFb SMAD3 inh: qHTS for Inhibitors of TGF-b; Potency, µM (top dose mostly 46.1 µM), most hits filed as inhibitors; 1.2% of 410,000 active; AID 588855, 2011; HepG2 CAGA-GFP TGF-b/SMAD3 reporter, GFP fluorescence, 18 h; TGF-beta stimulated, 500 pg/mL final; note: nearly all actives have a fitted effect of over 65% in size
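Smad-responsive CAGA-GFP expression was quantified in HEPG2 cells exposed to compounds and 500 pg/mL final TGF-beta for 18 h at 37 degrees C; unstimulated wells defined full inhibition.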
DRD3 agonist: qHTS of D3 Dopamine Receptor Agonist: qHTS | D(3) dopamine receptor (Homo sapiens), P35462 | D3R DiscoveRx beta-arrestin cells, luminescence, 90 min | max activation, % | 0.58% of 410,000 active; in the data active = max activation above about 30%
Target sequence (P35462 whole entry, looked up): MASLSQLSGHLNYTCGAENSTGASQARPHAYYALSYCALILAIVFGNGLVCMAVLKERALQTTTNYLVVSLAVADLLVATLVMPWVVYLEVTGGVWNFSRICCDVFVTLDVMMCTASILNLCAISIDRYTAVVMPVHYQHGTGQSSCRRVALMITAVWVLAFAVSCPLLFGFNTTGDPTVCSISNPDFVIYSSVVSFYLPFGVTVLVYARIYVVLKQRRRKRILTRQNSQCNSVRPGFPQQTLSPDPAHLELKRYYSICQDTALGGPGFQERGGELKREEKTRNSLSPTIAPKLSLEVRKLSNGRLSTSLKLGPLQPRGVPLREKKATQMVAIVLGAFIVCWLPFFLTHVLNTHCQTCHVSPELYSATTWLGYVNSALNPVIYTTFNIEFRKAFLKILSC
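Agonist mode: compounds and dopamine controls were applied to plated cells for 90 min at 37 degrees C after an overnight attachment at 1500 cells/well. Luminescent read-out followed 30 - 60 minutes at room temperature with DiscoveRx detection reagent.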
HepG2 tox: qHTS for Inhibitors of TGF-b: Cytotox Counterscreen; HepG2 CAGA-GFP viability, ATP luminescence, 18 h; Potency, µM (highest dose often 46.1 µM), usual class: cytotoxic; 0.76% of 410,000 active; AID 588856, 2011
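CellTiter-Glo luminescence gave cytotoxicity after 18 hours at 37 degrees C. The cells were HepG2 CAGA-GFP in 1% FBS DMEM, stimulated with 500 pg/mL TGF-beta after compound addition. %Activity was normalised to no-cell wells (complete cell-killing) and DMSO (no toxicity), and curves were fitted and classified.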
DRD3 antagonist: qHTS of D3 Dopamine Receptor Antagonist: qHTS | D(3) dopamine receptor (Homo sapiens), P35462 | 2.5% of 360,000 active | max response, negative = inhibition, % | D3R cells, DiscoveRx beta-arrestin luminescence, antagonist mode; stronger effect = lower value; in the data active = max response below about -50%; inconclusive = no clear call, values can overlap the other calls
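Cells plated overnight at 1500 cells/well, then exposed to library compounds with dopamine controls for 90 minutes at 37 degrees C. DiscoveRx reagent added for 30–60 minutes at room temperature; luminescence read, quantitative HTS format.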
Of the large screens only hits and unclear results are named; the others gave an inactive call. An excerpt weighted towards active compounds, which were near 4.7% of everything screened. Unless noted, calls come from the whole dose curve; as a rule, active = well fitted curve in the direction sought with a large enough effect; inconclusive = small, poorly fitted or top-dose-only effect, or another doubt; inactive = no such curve, though single readings can be large; an effect the other way counts as inactive or inconclusive.

CC1CN(C)C(C)CC1OC(=O)C(c1ccccc1)c1ccccc1 (stereo unspecified)	none
Cc1coc2cc3oc(=O)c(CCC(=O)NC4CC4)c(C)c3cc12	none
COc1ccc(N(C(=O)Cc2cccs2)C(C(=O)NC2CCCC2)c2ccncc2)cc1OC (stereo unspecified)	none
C/C(=N\Nc1nc2ccccc2s1)c1ccc2c(c1)OCO2	TGFb SMAD3 inh inconclusive (no result: ATXN2 expr inh)
O=C(CNCc1ccc(Cl)cc1)Nc1ccc(C(=O)N2CCCCCC2)cc1	TGFb SMAD3 inh inconclusive, DRD3 antagonist -65
O=C(NCCN1CCN(c2ccccc2)CC1)C1CCN(S(=O)(=O)c2cccc3nsnc23)CC1	DRD3 agonist 94
COc1ccc(-c2noc(CCC(=O)N3CCN(c4cccc(Cl)c4)CC3)n2)cc1	ATXN2 expr inh inconclusive, S2 tox inconclusive
CC(C)(C)c1cc(Cl)ccc1OCCOCCN1CCCC1	ATXN2 expr inh inconclusive, S2 tox inconclusive, TGFb SMAD3 inh inconclusive
Cc1c(CC(=O)NCCCCCC(=O)O)c(=O)oc2cc3c(cc12)CCC(C)(C)O3	none
Nc1ncnc2c1ncn2C1O[C@H](CO)[C@@H](O)[C@@H]1O (stereo partly specified)	none
COC(=O)[C@]1(Cc2ccccc2)N[C@H](CN(C)C(=O)Nc2ccc(OC)cc2)[C@@H]2C(=O)N(C)C(=O)[C@@H]21	DRD3 antagonist -53
CCC(=O)Nc1ccccc1-c1nc2ccccc2n(C(CC)C(=O)Nc2cccc(Cl)c2)c1=O (stereo unspecified)	none (no result: ATXN2 expr inh, S2 tox, DRD3 antagonist)
O=C(NNC1=Nc2cccc3cccc1c23)c1ccc(Br)cc1	DRD3 antagonist -97
CCC1CCCCN1CCCNC(=O)c1ccc2c(c1)N(Cc1cccc(Cl)c1)C(=O)c1ccccc1S2(=O)=O (stereo unspecified)	TGFb SMAD3 inh 10µM (no result: ATXN2 expr inh, S2 tox, DRD3 antagonist)
Cc1ccc(-n2cc(CNCCc3cscn3)c(-c3ccc(F)cc3)n2)cc1	ATXN2 expr inh inconclusive, S2 tox inconclusive, TGFb SMAD3 inh inconclusive
C/C(=N\NC(=O)c1ccccc1NC(=O)c1ccc(Cl)cc1)c1ccncc1	HepG2 tox 1.3µM (no result: ATXN2 expr inh)
CCN(C[C@H]1N[C@@](CC)(C(=O)OC)[C@H]2C(=O)N(Cc3ccccc3)C(=O)[C@@H]12)C(=O)c1ccc(C)cc1	S2 tox inconclusive, DRD3 agonist 55
O=C(NCCc1ccccc1)C1CCN(S(=O)(=O)c2cccc3nsnc23)CC1	none
CCCn1c(=O)c(-c2nc3ccccc3[nH]2)c(O)c2ccccc21	none
OC(COc1ccc(Cl)cc1Cl)CN1CCc2ccccc2C1 (stereo unspecified)	TGFb SMAD3 inh inconclusive, DRD3 antagonist -103
Cn1c(CC(=O)Nc2ccccc2F)nnc1SCC(=O)Nc1ccccc1Br	HepG2 tox 11µM
N#CCCn1cc(CNCc2cccnc2)c(-c2ccccc2)n1	none (no result: ATXN2 expr inh, S2 tox, DRD3 agonist, DRD3 antagonist)
NC(=S)NS(=O)(=O)c1ccc(N)cc1	none (no result: ATXN2 expr inh, S2 tox, TGFb SMAD3 inh, HepG2 tox, DRD3 antagonist)
C/C1=C2N=C(/C=C3N=C(/C(C)=C4\[N-]C(C(CC(N)=O)C4(C)CCC(=O)NCC(C)OP(=O)([O-])OC4C(CO)OC(n5cnc6cc(C)c(C)cc65)C4O)C4(C)N=C1C(CCC(N)=O)C4(C)CC(N)=O)C(CCC(N)=O)C\3(C)C)C(CCC(N)=O)C/2(C)CC(N)=O.[CH3-].[Co+3] (stereo unspecified)	S2 tox inconclusive (no result: ATXN2 expr inh, TGFb SMAD3 inh, HepG2 tox, DRD3 antagonist)
Cc1nc([N+](=O)[O-])c(Sc2nc3ccc([N+](=O)[O-])cc3[nH]2)n1Cc1ccccc1	S2 tox inconclusive, HepG2 tox 10µM
CCn1ncc(/C=N/N=C2\CCC3C4CCc5cc(O)ccc5C4CCC23C)c1C (stereo unspecified)	S2 tox inconclusive, DRD3 agonist 34
COc1cccc(OC)c1OCCCNC1CCCC1	DRD3 antagonist -55
Cn1c(-c2ccncc2)nc2cc(C(=O)N[C@H]3CCCCNC3=O)cc(NC(=O)C3CCC3)c21	none (no result: ATXN2 expr inh, TGFb SMAD3 inh, DRD3 agonist, HepG2 tox, DRD3 antagonist)
Nc1nc(N)c2c(Oc3ccc(F)cc3)cccc2n1	TGFb SMAD3 inh 13µM (no result: ATXN2 expr inh, S2 tox, DRD3 agonist, DRD3 antagonist)
COc1ccc(OC)c2c1CCC2=O	DRD3 antagonist -52
COc1ccc(OC)c(S(=O)(=O)Nc2ccc(-c3ccc4nncn4n3)cc2)c1	HepG2 tox 7.9µM
O=C(Nc1cc(Cl)cc(Cl)c1)C1CC(=O)N(C2CCCC2)C1 (stereo unspecified)	TGFb SMAD3 inh inconclusive, HepG2 tox 10µM, DRD3 antagonist inconclusive

Screening data: PubChem BioAssay, National Center for Advancing Translational Sciences (NCATS)
